A short description of assay [1]: Quantitative High-Throughput drug screen in 47 multiple myeloma cell lines against the NCATS MIPE library collection: VP6_DJ cell viability assay (AID 1919867). Also: nearly all actives have a fitted effect of over 40% in size. Also: potency is read from the fitted curve at half-maximal effect. As to conditions: ATP luminescence, 48 h; series mostly up to 45.8 µM. Summed up: (§1)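 Inhibition of viability over 48 h was scored by ATP content (CellTiter-Glo) in 500-cell wells. Zero and full viability were defined by media-only and DMSO-only wells.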

A short description of assay [2]: Quantitative High-Throughput drug screen in 47 multiple myeloma cell lines against the NCATS MIPE library collection: UTMC2_PLB cell viability assay (AID 1919868). Also: nearly all actives have a fitted effect of over 55% in size. Also: potency is read from the fitted curve at half-maximal effect. As to conditions: CellTiter-Glo ATP luminescence, 48 h; viability (% of DMSO control): at 45.8 µM (top of the series). Summed up:
as §1
A general note: In ATP-based viability assays light output follows the ATP content of the culture.

The nature of assay [3]: Quantitative High-Throughput drug screen in 47 multiple myeloma cell lines against the NCATS MIPE library collection: PE2_PLB cell viability assay (AID 1919869). Also: nearly all actives have a fitted effect of over 35% in size. Also: potency is read from the fitted curve at half-maximal effect. As to conditions: PE2_PLB myeloma cells viability, ATP luminescence, 48 h; series mostly up to 45.8 µM. Summed up:
as §1

Assay [4] can be described thus: Quantitative High-Throughput drug screen in 47 multiple myeloma cell lines against the NCATS MIPE library collection: PCM6_Riken cell viability assay (AID 1919870). Also: nearly all actives have a fitted effect of over 30% in size. Also: potency is read from the fitted curve at half-maximal effect. The note with it: CellTiter-Glo ATP, 48 h; series mostly up to 45.8 µM. Summed up: as §1
Assay [5] in a line: Quantitative High-Throughput drug screen in 47 multiple myeloma cell lines against the NCATS MIPE library collection: OPM2_DSMZ cell viability assay (AID 1919872). Also: nearly all actives have a fitted effect of over 30% in size. Also: potency is read from the fitted curve at half-maximal effect. The note with it: OPM2 myeloma viability, CellTiter-Glo ATP luminescence, 48 h; series mostly up to 45.8 µM. Summed up: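 Viability readout: CellTiter-Glo luminescence following 5 min room-temperature incubation with reagent. Prior exposure: 48 h, 37C, humidified 5% CO2, 500 cells per well.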

Assay [6] can be described thus: Quantitative High-Throughput drug screen in 47 multiple myeloma cell lines against the NCATS MIPE library collection: RPMI8226_ATCC cell viability assay (AID 1919871). Also: nearly all actives have a fitted effect of over 30% in size. Also: potency is read from the fitted curve at half-maximal effect. The note with it: RPMI8226 myeloma viability, CellTiter-Glo ATP luminescence, 48 h; series mostly up to 45.8 µM. Summed up:
as §1

Assay [7] can be described thus: Quantitative High-Throughput drug screen in 47 multiple myeloma cell lines against the NCATS MIPE library collection: KMS11_JCRBsus cell viability assay (AID 1919873). Also: nearly all actives have a fitted effect of over 50% in size. The note with it: KMS11 myeloma viability, CellTiter-Glo ATP luminescence, 48 h; series mostly up to 45.8 µM. Summed up:
as §1

A short description of assay [8]: Quantitative High-Throughput drug screen in 47 multiple myeloma cell lines against the NCATS MIPE library collection: KMS28BM_JCRB cell viability assay (AID 1919874). Also: nearly all actives have a fitted effect of over 35% in size. Also: potency is read from the fitted curve at half-maximal effect. The note with it: CellTiter-Glo ATP, 48 h; series mostly up to 45.8 µM. Summed up:
as §1

Results filed as inconclusive are left out. Activity calls are given as the source filed them. Calls follow the shape of the dose curve; as a rule, active = well fitted cell-killing curve with a large enough effect; inconclusive = small, poorly fitted or top-dose-only effect, or effect the other way; inactive = no such curve, though single readings can be large or run the other way.

For `Cc1cnc(Nc2cccc(CN3CCOCC3)c2)nc1Nc1cccc(S(=O)(=O)NC(C)(C)C)c1`, the Potency in assay [1] is 2.96 µM (active); in assay [2], 1.18 µM (active); in assay [3], 1.87 µM (active); in assay [4] it was 6.62 µM (active); in assay [5], 9.35 µM (active).
As for `CN1[C@H]2CC[C@H]1CC(OC(=O)c1c[nH]c3ccccc13)C2` (stereo not given in full), the Potency in assay [1] is 8.33 µM (active); in assay [4], 6.62 µM (active). Moreover, the Potency entry in assay [2], in assay [3], in assay [6] and in assay [5] was “inactive” in each case.
On to `CC1CNc2c(cccc2S(=O)(=O)N[C@@H](CCCN=C(N)N)C(=O)N2CC[C@@H](C)C[C@@H]2C(=O)O)C1` (stereo not given in full), for which the Potency entry in assay [1], in assay [2], in assay [3], in assay [4], in assay [6] and in assay [5] was “inactive” in each case. In assay [7], the Potency result is “inactive”.
With `CN1CCC(COc2cnc(-c3cccc(Cn4nc(-c5cccc(C#N)c5)ccc4=O)c3)nc2)CC1`, the Potency was 0.59 µM (active) in assay [1], 0.526 µM (active) in assay [2], 1.05 µM (active) in assay [3] and 0.372 µM (active) in assay [4]. Also, the Potency result in assay [6] and in assay [5] was “inactive” each time.
Consider `Cc1nc(NC(=O)N2CCC[C@@H]2C(N)=O)sc1-c1csc(C(C)(C)C)n1`, for which, in assay [1], the Potency is 0.264 µM (active).
As to `CNC(=O)c1ccc2c(C(=Nc3cccc(CN(C)C)c3)c3ccccc3)c(O)[nH]c2c1`, the Potency in assay [1] was 16.6 µM (active); in assay [2], 16.6 µM (active); in assay [3], 18.7 µM (active); in assay [4] it was 16.6 µM (active); in assay [6], 13.2 µM (active); in assay [8] it was 8.33 µM (active). In addition, the Potency entry in assay [5] is “inactive”.
For the molecule `CN1C(=O)C(Cc2c[nH]c3ccccc23)NC1=S` (stereo not given), the Potency in assay [1] is 7.43 µM (active); in assay [2] it was 2.96 µM (active); in assay [4] it was 3.72 µM (active). The Potency entry in assay [3], in assay [6], in assay [5] and in assay [8] was “inactive” in each case.
For `CC(C)Oc1cc(Nc2nc(N[C@@H](C)c3ccc(F)cn3)ncc2Cl)[nH]n1`, the Potency in assay [1] is 7.43 µM (active); in assay [2], 8.33 µM (active); in assay [3], 6.62 µM (active); in assay [4], 7.43 µM (active); in assay [5] it was 16.6 µM (active). For the same molecule, the Potency entry in assay [6] was “inactive”.

(Values after PubChem BioAssay (NCATS).)
